Measurements published in PubChem BioAssay (EPA / NIEHS).
Inconclusive results are not listed. The source made the active and inactive calls. The calls were made as follows, unless noted: active = hit-call score of the fitted dose curve at least 0.9, where 1 is the maximum; inconclusive = response in the unintended direction; inactive = score below 0.9.

How the values were obtained:
[1] = ATG_TCF_b_cat_CIS: Attagene CIS-FACTORIAL HepG2 Assay for human T-Cell-Factor with beta-catenin (TCF/b-cat) (AID 2282965; active = hit-call score of the fitted dose curve at least 0.9, where 1 is the maximum; inactive = score below 0.9); conditions: HepG2 TCF/beta-catenin cis-reporter transcription, actives raise or lower the signal
Procedure, shortened: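 Endogenous TCF/LEF activity read as reporter transcript level via RT-PCR and capillary electrophoresis fluorescence in transfected HepG2, 24 h exposure; gain or loss of signal fitted against DMSO controls.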

[2] = ATG_TAL_CIS: Attagene CIS-FACTORIAL HepG2 Assay for human TAL Basal Promoter (AID 2282966; active = hit-call score of the fitted dose curve at least 0.9, where 1 is the maximum; inactive = score below 0.9;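 also: background control endpoint measuring basal TAL promoter reporter mRNA not a specific factor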); conditions: HepG2 Attagene cis-factorial TAL promoter reporter; actives raise or lower the signal
Procedure, shortened: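 RT-PCR plus capillary electrophoresis quantifies reporter mRNA induction in transiently transfected HepG2 cells after 24 h chemical treatment. DMSO serves as negative control and baseline for bidirectional fitting.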

[3] = ATG_VDRE_CIS: Attagene CIS-FACTORIAL HepG2 Assay for human Vitamin D Receptor Element (VDRE) (AID 2282968; active = hit-call score of the fitted dose curve at least 0.9, where 1 is the maximum; inactive = score below 0.9); conditions: HepG2 VDRE cis-reporter transcription, actives raise or lower the signal
Procedure, shortened: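 Reporter mRNA induction, quantified by capillary electrophoresis of fluorescently labelled RT-PCR products, was read 24 h after dosing HepG2 cells carrying transiently transfected cis-regulated reporter units; gain or loss relative to DMSO.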

[4] = target: Nuclear receptor subfamily 1 group I member 3 (Homo sapiens) (UniProt Q14994); experiment: ATG_CAR_TRANS: Attagene TRANS-FACTORIAL HepG2 Assay for human Constitutive Androstane Receptor (CAR) (AID 2282969); conditions: HepG2 Attagene TRANS-FACTORIAL CAR reporter;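 also: activators raise reporter mRNA above DMSO so AC50 marks induction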
Procedure, shortened: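 Readout is reporter mRNA induction, quantified by fluorescent primer extension and capillary electrophoresis after RT-PCR. Cells were HepG2 transiently carrying chimeric NR-Gal4 constructs with GAL4-UAS reporters, treated for 24 h; activity scored upward from DMSO.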

[5] = target: X-box-binding protein 1 (Homo sapiens) (UniProt P17861); experiment: ATG_Xbp1_CIS: Attagene CIS-FACTORIAL HepG2 Assay for human X-box Binding Protein 1 (XBP1) (AID 2282972; active = hit-call score of the fitted dose curve at least 0.9, where 1 is the maximum; inactive = score below 0.9); conditions: HepG2 XBP1 cis-element reporter, Attagene multiplex; actives raise or lower the signal
Procedure, shortened: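 HepG2, transient MRTU transfection (cis-promoter driven), 24 h compound exposure. Total RNA → oligo(dT) RT → PCR → 6-FAM labeling → HpaI cut → CE. Bidirectional fit vs DMSO.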

[6] = ATG_GAL4_TRANS: Attagene TRANS-FACTORIAL HepG2 Assay for GAL4 (Internal Marker) (AID 2282976); conditions: HepG2 Attagene TRANS GAL4 internal marker reporter
Procedure, shortened: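 In transfected human HepG2 liver cells dosed 24 h, GAL4 reporter mRNA serves as a baseline marker. Detection by RT-PCR with fluorescent capillary electrophoresis, activity fitted upward relative to DMSO.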

[7] = target: Estrogen-related receptor gamma (Homo sapiens) (UniProt P62508); experiment: ATG_ERRg_TRANS: Attagene TRANS-FACTORIAL HepG2 Assay for human Estrogen-Related Receptor gamma (ERRg) (AID 2282977); conditions: HepG2 Attagene TRANS reporter, ERRg transactivation;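 also: hits increase reporter signal over DMSO so potencies reflect activators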
Procedure, shortened: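 HepG2 cells transiently transfected with multiplexed GAL4-UAS reporter units driven by chimeric NR-Gal4 proteins; 24 h exposure. Reporter mRNA quantified by RT-PCR, fluorescent labelling, HpaI digestion and capillary electrophoresis; gain of signal vs DMSO.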

[8] = target: Glucocorticoid receptor (Homo sapiens) (UniProt P04150); experiment: ATG_GR_TRANS: Attagene TRANS-FACTORIAL HepG2 Assay for human Glucocorticoid Receptor (GR) (AID 2282978); conditions: HepG2 Attagene TRANS GR reporter, mRNA transcription;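 also: activators score as hits since higher reporter transcript over DMSO is fitted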
Procedure, shortened: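 Fluorescent capillary-electrophoresis quantitation of reporter mRNA is the readout, taken 24 h after dosing human HepG2 cells carrying transiently transfected GAL4-UAS reporter units activated by chimeric NR-GAL4 fusions; activity scored as induction over DMSO.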

[9] = target: Oxysterols receptor LXR-beta (Homo sapiens) (UniProt P55055); experiment: ATG_LXRb_TRANS: Attagene TRANS-FACTORIAL HepG2 Assay for human Liver X Receptor beta (LXRb) (AID 2282981); conditions: HepG2 Attagene TRANS GAL4-LXRb reporter, mRNA
Procedure, shortened: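 Transient transfection HepG2 (multiplexed RTUs, GAL4-UAS); NR-Gal4 chimera; 24 h exposure; RNA → RT-PCR → 6-FAM primer extension → HpaI → CE; increase vs DMSO.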

[10] = target: Hepatocyte nuclear factor 4-alpha (Homo sapiens) (UniProt P41235); experiment: ATG_HNF4a_TRANS: Attagene TRANS-FACTORIAL HepG2 Assay for human Hepatocyte Nuclear Factor 4 alpha (HNF4a) (AID 2282982); conditions: HepG2 HNF4a transactivation reporter, mRNA readout
Procedure, shortened: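 Readout is fluorescent reporter-transcript fragments resolved by capillary electrophoresis after RT-PCR from HepG2 cells dosed for 24 h. Cells carried transfected GAL4-UAS reporter constructs measuring exogenous NR-GAL4 chimera activity; DMSO served as baseline.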

[11] = ATG_M_06_TRANS: Attagene TRANS-FACTORIAL HepG2 Assay for M06 Transcription Factor (Internal Marker) (AID 2282983); conditions: HepG2 Attagene TRANS M06 internal marker reporter
Procedure, shortened: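 Cells: HepG2, transient multi-reporter transfection. Exposure: 24 h. Detection: RT-PCR, 6-FAM labelling, HpaI digestion (2 h, 37 °C), capillary electrophoresis. Baseline: DMSO.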

[12] = target: Nuclear receptor subfamily 4 group A member 2 (Homo sapiens) (UniProt P43354); experiment: ATG_NURR1_TRANS: Attagene TRANS-FACTORIAL HepG2 Assay for human Nuclear Receptor Related Protein 1 (NURR1) (AID 2282985); conditions: HepG2 Attagene TRANS reporter, mRNA readout
Procedure, shortened: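 Transient transfection of HepG2, human liver cells, with multiple GAL4-UAS reporter transcription units. Cells dosed 24 h, RNA isolated, reverse-transcribed, PCR-amplified, FAM-labelled, HpaI-digested, sized by capillary electrophoresis. DMSO served as negative control.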

[13] = target: Transcriptional activator Myb (Homo sapiens) (UniProt P10242); experiment: ATG_Myb_CIS: Attagene CIS-FACTORIAL HepG2 Assay for human Myeloblastosis (Myb) Proto-Oncogene Transcription Factor (AID 2282986; active = hit-call score of the fitted dose curve at least 0.9, where 1 is the maximum; inactive = score below 0.9); conditions: HepG2 Attagene CIS-FACTORIAL Myb reporter transcription; actives raise or lower the signal
Procedure, shortened: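 Reporter transcript levels, quantified by fluorescent RT-PCR and capillary electrophoresis, serve as the read-out. Transfected HepG2 cells carrying cis-promoter reporter units are dosed for 24 hours, and curves are fitted bidirectionally against DMSO controls.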

[14] = target: Steroid hormone receptor ERR1 (Homo sapiens) (UniProt P11474); experiment: ATG_ERRa_TRANS: Attagene TRANS-FACTORIAL HepG2 Assay for human Estrogen-Related Receptor alpha (ERRa) (AID 2282971); conditions: HepG2 Attagene TRANS reporter, ERRa transactivation
Procedure, shortened: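 Reporter transcripts from ERRa-Gal4 chimera activity measured in transiently transfected human HepG2 cells 24 hours after dosing, using RT-PCR with 6-FAM primer extension, HpaI digestion and capillary electrophoresis; DMSO is baseline.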

[15] = ATG_M_19_TRANS: Attagene TRANS-FACTORIAL HepG2 Assay for M19 Transcription Factor (Internal Marker) (AID 2282974); conditions: HepG2 Attagene TRANS-FACTORIAL M19 internal marker reporter
Procedure, shortened: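 Fluorescence of 6-FAM-labelled reporter cDNA fragments, separated by capillary electrophoresis, served as the readout. These derived from HepG2 cells carrying transfected GAL4-UAS reporter units after 24 h dosing, with DMSO as negative control.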

[16] = target: Bile acid receptor (Homo sapiens) (UniProt Q96RI1); experiment: ATG_FXR_TRANS: Attagene TRANS-FACTORIAL HepG2 Assay for Farnesoid X Receptor (FXR) (AID 2282979); conditions: HepG2 Attagene TRANS FXR-GAL4 reporter transcription;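 also: hits raise reporter mRNA above DMSO so AC50 marks FXR activation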
Procedure, shortened: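 Reporter transcripts from transfected HepG2 cells were measured 24 h after dosing, using RT-PCR with capillary electrophoresis of 6-FAM-labelled fragments. The read-out reflects activity of exogenous FXR-Gal4 chimera on GAL4-UAS units, with induction relative to DMSO.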

[17] = target: Oxysterols receptor LXR-alpha (Homo sapiens) (UniProt Q13133); experiment: ATG_LXRa_TRANS: Attagene TRANS-FACTORIAL HepG2 Assay for human Liver X Receptor alpha (LXRa) (AID 2282980); conditions: HepG2 Attagene TRANS reporter, LXRa transactivation
Procedure, shortened: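 Chemical-induced reporter mRNA measured by RT-PCR with fluorescent labelling and capillary electrophoresis after 24 h dosing of transiently transfected HepG2 cells expressing exogenous NR-Gal4 chimeras; increases scored against DMSO baseline.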

[18] = ATG_M_32_TRANS: Attagene TRANS-FACTORIAL HepG2 Assay for M32 Transcription Factor (Internal Marker) (AID 2282984); conditions: HepG2 Attagene TRANS M32 internal marker reporter
Procedure, shortened: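 Measures reporter mRNA induction in human HepG2 liver cells after 24 h chemical treatment. Transcripts from transiently transfected GAL4-UAS reporter units are amplified, fluorescently labelled and sized by capillary electrophoresis; gain of signal relative to DMSO.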

[19] = ATG_TGFb_CIS: Attagene CIS-FACTORIAL HepG2 Assay for human Transforming Growth Factor (TGF) (AID 2282967; active = hit-call score of the fitted dose curve at least 0.9, where 1 is the maximum; inactive = score below 0.9); conditions: HepG2 Attagene CIS TGFb reporter, mRNA transcription; actives raise or lower the signal
Procedure, shortened: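 Readout: fluorescently labeled reporter cDNA fragments resolved by capillary electrophoresis after RT-PCR. Transfected HepG2 cells dosed for 24 h; endogenous TF activity at TGFB1-linked cis element; gain or loss fitted relative to DMSO.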

Measured: outcome

Hepatocyte nuclear factor 4-alpha (Homo sapiens), sequence (P41235 whole entry, looked up, the tested form may be a part): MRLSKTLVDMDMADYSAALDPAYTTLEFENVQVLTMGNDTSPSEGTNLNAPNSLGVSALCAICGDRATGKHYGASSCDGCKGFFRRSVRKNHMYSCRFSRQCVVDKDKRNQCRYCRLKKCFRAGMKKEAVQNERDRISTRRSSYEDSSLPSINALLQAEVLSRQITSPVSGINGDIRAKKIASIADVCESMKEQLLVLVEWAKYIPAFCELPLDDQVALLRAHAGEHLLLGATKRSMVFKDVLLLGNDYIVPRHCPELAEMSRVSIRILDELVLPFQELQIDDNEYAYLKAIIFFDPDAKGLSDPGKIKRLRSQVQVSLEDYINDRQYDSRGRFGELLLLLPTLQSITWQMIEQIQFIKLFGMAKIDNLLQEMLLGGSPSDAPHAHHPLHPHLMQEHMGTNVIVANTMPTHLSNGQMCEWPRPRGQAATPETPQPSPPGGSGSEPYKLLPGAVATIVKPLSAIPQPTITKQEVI
Glucocorticoid receptor (Homo sapiens), sequence (P04150 whole entry, looked up, the tested form may be a part): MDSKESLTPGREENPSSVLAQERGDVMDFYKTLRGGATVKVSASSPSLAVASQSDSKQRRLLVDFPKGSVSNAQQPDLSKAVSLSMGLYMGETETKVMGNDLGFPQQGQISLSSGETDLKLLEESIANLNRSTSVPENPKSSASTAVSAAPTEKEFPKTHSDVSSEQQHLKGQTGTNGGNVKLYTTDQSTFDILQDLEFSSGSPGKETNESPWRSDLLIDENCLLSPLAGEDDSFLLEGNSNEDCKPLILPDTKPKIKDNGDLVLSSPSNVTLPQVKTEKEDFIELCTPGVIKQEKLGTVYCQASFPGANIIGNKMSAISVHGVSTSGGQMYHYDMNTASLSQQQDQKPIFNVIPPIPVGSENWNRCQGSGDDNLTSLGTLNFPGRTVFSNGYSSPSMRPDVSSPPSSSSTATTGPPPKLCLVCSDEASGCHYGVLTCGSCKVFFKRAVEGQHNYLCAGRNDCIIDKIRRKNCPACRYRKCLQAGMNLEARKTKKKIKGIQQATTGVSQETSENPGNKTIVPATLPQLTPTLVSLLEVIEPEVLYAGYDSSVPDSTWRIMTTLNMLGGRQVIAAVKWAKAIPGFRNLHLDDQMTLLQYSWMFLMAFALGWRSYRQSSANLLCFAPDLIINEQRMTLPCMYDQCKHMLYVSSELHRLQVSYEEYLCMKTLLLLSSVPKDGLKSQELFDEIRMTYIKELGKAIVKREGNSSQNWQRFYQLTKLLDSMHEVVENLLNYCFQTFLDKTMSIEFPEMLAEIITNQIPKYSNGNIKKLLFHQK
Transcriptional activator Myb (Homo sapiens), sequence (P10242 whole entry, looked up): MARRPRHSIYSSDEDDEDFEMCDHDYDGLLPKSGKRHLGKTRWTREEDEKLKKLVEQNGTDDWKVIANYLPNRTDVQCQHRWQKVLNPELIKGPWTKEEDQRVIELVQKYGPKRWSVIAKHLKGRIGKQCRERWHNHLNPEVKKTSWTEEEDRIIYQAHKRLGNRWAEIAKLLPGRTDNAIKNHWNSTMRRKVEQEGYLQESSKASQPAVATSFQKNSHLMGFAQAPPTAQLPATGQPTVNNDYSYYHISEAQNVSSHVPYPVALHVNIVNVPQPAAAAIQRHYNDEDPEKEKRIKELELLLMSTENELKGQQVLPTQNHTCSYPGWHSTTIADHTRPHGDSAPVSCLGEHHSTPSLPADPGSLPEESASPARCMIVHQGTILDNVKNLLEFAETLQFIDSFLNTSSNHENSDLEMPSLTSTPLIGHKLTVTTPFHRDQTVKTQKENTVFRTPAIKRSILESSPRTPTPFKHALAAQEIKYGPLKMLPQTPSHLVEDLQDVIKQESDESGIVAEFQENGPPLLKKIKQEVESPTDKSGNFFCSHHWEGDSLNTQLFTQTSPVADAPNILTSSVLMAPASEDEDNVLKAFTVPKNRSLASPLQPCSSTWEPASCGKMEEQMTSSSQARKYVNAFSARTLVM
X-box-binding protein 1 (Homo sapiens), sequence (P17861 whole entry, looked up): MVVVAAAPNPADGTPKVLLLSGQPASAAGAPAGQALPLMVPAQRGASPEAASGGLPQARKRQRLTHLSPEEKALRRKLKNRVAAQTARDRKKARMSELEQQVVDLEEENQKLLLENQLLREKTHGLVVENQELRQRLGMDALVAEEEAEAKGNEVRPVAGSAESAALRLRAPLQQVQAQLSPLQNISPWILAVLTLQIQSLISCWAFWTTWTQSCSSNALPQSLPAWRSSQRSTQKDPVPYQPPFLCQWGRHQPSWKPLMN
Bile acid receptor (Homo sapiens), sequence (Q96RI1 whole entry, looked up, the tested form may be a part): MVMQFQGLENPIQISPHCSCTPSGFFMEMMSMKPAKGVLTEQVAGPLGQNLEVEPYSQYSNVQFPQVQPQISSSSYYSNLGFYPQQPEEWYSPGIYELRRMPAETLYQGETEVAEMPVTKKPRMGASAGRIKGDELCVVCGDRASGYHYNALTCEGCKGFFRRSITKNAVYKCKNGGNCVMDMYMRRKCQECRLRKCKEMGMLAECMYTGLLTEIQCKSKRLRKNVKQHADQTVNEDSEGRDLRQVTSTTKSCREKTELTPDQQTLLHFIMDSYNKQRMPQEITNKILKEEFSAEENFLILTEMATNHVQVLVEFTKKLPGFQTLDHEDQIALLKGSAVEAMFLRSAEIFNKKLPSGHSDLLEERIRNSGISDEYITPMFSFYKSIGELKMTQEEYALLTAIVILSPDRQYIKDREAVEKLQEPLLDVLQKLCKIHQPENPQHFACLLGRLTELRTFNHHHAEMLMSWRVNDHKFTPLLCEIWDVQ
Estrogen-related receptor gamma (Homo sapiens), sequence (P62508 whole entry, looked up, the tested form may be a part): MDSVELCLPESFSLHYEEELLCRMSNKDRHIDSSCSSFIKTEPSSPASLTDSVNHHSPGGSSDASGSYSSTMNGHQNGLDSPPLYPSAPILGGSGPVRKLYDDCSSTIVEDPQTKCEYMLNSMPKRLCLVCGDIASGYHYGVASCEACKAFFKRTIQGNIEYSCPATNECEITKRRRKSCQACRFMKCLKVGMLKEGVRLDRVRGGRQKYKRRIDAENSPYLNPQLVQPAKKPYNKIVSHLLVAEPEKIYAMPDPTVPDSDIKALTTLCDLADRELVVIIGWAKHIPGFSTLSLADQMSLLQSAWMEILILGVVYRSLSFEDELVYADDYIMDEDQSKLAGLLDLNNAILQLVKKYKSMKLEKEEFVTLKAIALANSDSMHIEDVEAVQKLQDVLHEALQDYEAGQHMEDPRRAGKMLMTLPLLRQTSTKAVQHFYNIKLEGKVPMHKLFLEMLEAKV
Nuclear receptor subfamily 1 group I member 3 (Homo sapiens), sequence (Q14994 whole entry, looked up, the tested form may be a part): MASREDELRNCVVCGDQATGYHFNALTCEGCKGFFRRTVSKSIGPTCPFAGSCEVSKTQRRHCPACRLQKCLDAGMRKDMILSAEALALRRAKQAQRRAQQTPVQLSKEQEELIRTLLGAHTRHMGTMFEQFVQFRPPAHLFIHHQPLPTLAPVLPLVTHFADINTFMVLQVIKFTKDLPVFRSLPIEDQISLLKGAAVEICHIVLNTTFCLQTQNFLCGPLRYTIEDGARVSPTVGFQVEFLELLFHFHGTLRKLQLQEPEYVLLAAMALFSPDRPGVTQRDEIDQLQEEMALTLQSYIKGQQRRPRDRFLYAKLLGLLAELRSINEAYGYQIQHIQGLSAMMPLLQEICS
Oxysterols receptor LXR-alpha (Homo sapiens), sequence (Q13133 whole entry, looked up, the tested form may be a part): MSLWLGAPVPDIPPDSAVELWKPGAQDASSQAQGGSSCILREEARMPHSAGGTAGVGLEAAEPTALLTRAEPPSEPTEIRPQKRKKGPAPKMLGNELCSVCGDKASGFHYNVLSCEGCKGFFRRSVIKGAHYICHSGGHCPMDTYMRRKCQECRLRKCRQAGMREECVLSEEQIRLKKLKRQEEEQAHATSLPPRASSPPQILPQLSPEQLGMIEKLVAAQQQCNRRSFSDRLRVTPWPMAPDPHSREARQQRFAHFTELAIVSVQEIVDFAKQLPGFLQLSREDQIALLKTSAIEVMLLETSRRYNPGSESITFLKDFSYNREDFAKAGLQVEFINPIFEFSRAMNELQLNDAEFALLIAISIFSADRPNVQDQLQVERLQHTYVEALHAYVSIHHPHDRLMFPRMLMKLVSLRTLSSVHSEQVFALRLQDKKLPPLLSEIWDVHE
Oxysterols receptor LXR-beta (Homo sapiens), sequence (P55055 whole entry, looked up, the tested form may be a part): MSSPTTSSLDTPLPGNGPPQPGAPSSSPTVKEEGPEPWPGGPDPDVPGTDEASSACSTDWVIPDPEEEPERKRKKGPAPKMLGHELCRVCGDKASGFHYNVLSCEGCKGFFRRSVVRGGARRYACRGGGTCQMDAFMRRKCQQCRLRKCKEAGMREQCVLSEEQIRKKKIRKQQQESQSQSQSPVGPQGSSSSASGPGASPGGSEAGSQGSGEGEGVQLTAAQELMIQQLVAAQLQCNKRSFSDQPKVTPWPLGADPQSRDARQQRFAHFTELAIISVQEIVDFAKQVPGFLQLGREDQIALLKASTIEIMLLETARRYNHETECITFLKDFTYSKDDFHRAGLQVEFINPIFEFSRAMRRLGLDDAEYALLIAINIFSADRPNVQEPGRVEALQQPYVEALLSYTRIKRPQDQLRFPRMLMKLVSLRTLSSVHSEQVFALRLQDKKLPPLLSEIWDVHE
Nuclear receptor subfamily 4 group A member 2 (Homo sapiens), sequence (P43354 whole entry, looked up, the tested form may be a part): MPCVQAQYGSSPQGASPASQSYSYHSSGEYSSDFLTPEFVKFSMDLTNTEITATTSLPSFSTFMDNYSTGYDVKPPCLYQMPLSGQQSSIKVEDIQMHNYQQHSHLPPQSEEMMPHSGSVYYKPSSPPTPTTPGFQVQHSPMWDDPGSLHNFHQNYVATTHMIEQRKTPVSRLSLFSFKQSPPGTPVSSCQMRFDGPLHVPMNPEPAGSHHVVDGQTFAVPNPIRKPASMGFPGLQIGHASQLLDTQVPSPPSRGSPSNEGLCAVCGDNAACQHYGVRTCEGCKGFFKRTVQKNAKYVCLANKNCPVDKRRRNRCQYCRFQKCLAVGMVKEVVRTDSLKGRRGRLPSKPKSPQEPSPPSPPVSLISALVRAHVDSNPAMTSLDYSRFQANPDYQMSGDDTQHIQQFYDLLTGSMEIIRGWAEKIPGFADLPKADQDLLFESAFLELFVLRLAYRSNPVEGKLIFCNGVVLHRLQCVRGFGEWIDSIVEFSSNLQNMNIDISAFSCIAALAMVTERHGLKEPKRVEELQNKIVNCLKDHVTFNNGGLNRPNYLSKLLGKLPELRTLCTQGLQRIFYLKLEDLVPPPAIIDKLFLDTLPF

Cc1ccc(C(C)C)c(O)c1
not listed: [14] | [15] | [16] | [17] | [18] | [19]
inactive: all other assays above

CCOC(=O)C(C)(C)Oc1ccc(Cl)cc1
not listed: [4] | [7] | [8] | [9] | [10] | [11] | [19]
inactive: all other assays above

NCCO
inactive: [1] | [2] | [5] | [15] | [6] | [9] | [12] | [13]

CCCCCCOCCO
not listed: [4] | [7] | [14] | [16] | [19]
inactive: all other assays above

COc1cc(C=O)ccc1O
inactive: [1] | [19] | [3] | [4] | [5] | [15] | [6] | [16] | [13]

FC(F)(F)C(F)(F)C(F)(F)C(F)(F)C(F)(F)C(F)(F)CCI
inactive: [1] | [19] | [3] | [4] | [5] | [17] | [9] | [11] | [18] | [13]

Cc1cc(NC(=O)C(=O)O)cc(C)c1Oc1ccc(O)c2c1CCC2
not listed: [2] | [14] | [15] | [17]
inactive: all other assays above

CCCCCCCCCCCCCCCCCC(=O)O
inactive: [1] | [2] | [5] | [15] | [6] | [7] | [13]

CCNc1cccc(C)c1
not listed: [2] | [6] | [8] | [10] | [14] | [15] | [16] | [18]
inactive: all other assays above

COc1cc(S(=O)(=O)O)c(C)cc1N=Nc1c(O)ccc2cc(S(=O)(=O)O)ccc12
not listed: [2] | [7] | [9] | [15] | [17] | [18]
inactive: all other assays above

O=c1[nH]cc(F)c(=O)[nH]1
inactive: [1] | [2] | [3] | [5] | [15] | [8] | [18] | [12] | [13]
